Test results published in the supplement of paper PMC3616981.
± gives the standard deviation of the averaged measurements.

Compound: CC(C)c1cccc(C(C)C)c1N1C(=O)c2ccc(O)cc2C1=O
Test: BioMAP readout fold decrease vs vehicle (vehicle/treated); higher = stronger decrease of the readout vs vehicle (values <1 mean increase)
Experimental: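 BioSeek BioMAP human primary cell (co-)culture systems (3C, 4H, LPS, SAg, BE3C, CASM3C, hDFCGF, KF3CT) treated with 5HPP-33 at 1.48, 4.44, 13.3 and 40 µM. Read-outs are protein levels by ELISA, proliferation and SRB total protein. Duplicate rows per assay are averaged as replicates. Tested in ToxCast Phase II for this study; exposure time not stated.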
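Also: Co-cultures of keratinocytes, bronchial epithelial and smooth muscle cells, fibroblasts, HUVECs and PBMCs under stimuli like LPS, TNF-α, IFN-γ, IL-1β, TGF-β or EGF, SRB reflecting cytotoxicity.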

| Target | BioMAP readout fold decrease (1.48 µM) | BioMAP readout fold decrease (4.44 µM) | BioMAP readout fold decrease (13.3 µM) | BioMAP readout fold decrease (40 µM) |
| --- | --- | --- | --- | --- |
| SAg_CD69 | 1.13 ± 0.076 | 1.24 ± 0.035 | 1.52 ± 0.077 | 3.2 ± 0.15 |
| LPS_TissueFactor | 0.905 ± 0.021 | 0.9505 ± 0.0063 | 1.04 ± 0.02 | 1.21 ± 0.024 |
| CASM3C_MIG | 0.9799 ± 0.0029 | 0.9517 ± 0.009 | 0.96395 ± 0.0005 | 1.03 ± 0.015 |
| 3C_uPAR | 1.13 ± 0.03 | 1.15 ± 0.053 | 1.43 ± 0.1 | 2.6 ± 0.15 |
| 3C_SRB | 0.983 ± 0.018 | 1.13 ± 0.012 | 1.46 ± 0.018 | 2.09 ± 0.16 |
| BE3C_uPA | 1.07 ± 0.019 | 1.017 ± 0.0048 | 1.027 ± 0.0098 | 1.15 ± 0.042 |
| 4H_MCP1 | 1.01 ± 0.026 | 0.699 ± 0.023 | 0.623 ± 0.0095 | 1.43 ± 0.071 |
| BE3C_hLADR | 0.985 ± 0.037 | 1.17 ± 0.015 | 1.72 ± 0.043 | 2.97 ± 0.053 |
| BE3C_SRB | 0.9933 ± 0.0058 | 0.9934 ± 0.0085 | 1.0272 ± 0.001 | 1.1579 ± 0.0011 |
| KF3CT_IL1a | 0.969 ± 0.029 | 0.992 ± 0.045 | 0.987 ± 0.034 | 2.08 ± 0.17 |
